D1 potentiator: Potentiators of Human D1 Dopamine Receptor: qHTS; D(1A) dopamine receptor (Homo sapiens), P21728; HEK293 TREx D1 cells, calcium flux, dopamine EC20 potentiation; potentiation, % at 10 µM; actives 0.036% (n = 360,000); AID 504651, 2011; in the data active = potentiation above about 30%; note: 0% is about no effect
Target sequence (P21728 whole entry, looked up): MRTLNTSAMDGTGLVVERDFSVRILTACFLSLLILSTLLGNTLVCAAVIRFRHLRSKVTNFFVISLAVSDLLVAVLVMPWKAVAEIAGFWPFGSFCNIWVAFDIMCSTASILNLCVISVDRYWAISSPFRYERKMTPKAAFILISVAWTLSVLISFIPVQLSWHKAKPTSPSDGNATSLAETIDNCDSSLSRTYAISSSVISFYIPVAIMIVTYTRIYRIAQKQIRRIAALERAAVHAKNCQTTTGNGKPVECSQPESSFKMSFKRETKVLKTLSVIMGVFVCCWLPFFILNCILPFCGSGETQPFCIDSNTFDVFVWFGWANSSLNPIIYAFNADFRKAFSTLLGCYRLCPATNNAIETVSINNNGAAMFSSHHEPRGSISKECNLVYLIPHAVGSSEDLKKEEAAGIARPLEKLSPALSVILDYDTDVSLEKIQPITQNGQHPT
D1 agonist: Allosteric Agonists of the Human D1 Dopamine Receptor: qHTS | D(1A) dopamine receptor (Homo sapiens), P21728 | AID 504660, 2011 | actives 1% (n = 360,000) | activation, % at 2 µM | HEK293 T-REx D1 cells, calcium flux, agonist mode; in the data active = activation above about 30%; note: 0% is about no effect
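Inducible HEK293 T-REx D1 cells, force-coupled to calcium signalling, were plated at 4000 cells/well with tetracycline and held overnight at 30 C. After no-wash calcium dye loading, compound-evoked calcium rise over 180 s flagged agonists.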
DRD3 agonist: qHTS of D3 Dopamine Receptor Agonist: qHTS; D(3) dopamine receptor (Homo sapiens), P35462; AID 652048, 2013; actives 0.58% (n = 410,000); D3R DiscoveRx beta-arrestin cells, luminescence, 90 min; max activation, %; in the data active = max activation above about 30%; note: 0% is about no effect
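Cells at 1500/well, incubated overnight, then treated with pinned compounds (dopamine as control) for 90 min at 37 degrees C. DiscoveRx reagent added for 30 - 60 minutes at room temperature; luminescence read.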
D1 antag: Antagonist of Human D 1 Dopamine Receptor: qHTS. HEK293 TREx D1 cells, calcium flux, dopamine EC80; active compounds read low. AID 504652, 2011. actives 3.2% (n = 360,000). activity change, negative = inhibition, % at 10 µM; in the data active = activity change below about -30%; note: % is set by controls: 0 for no effect and ±100 for the full control effect
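Tetracycline-induced HEK293 Trex D1 cells, force-coupled to calcium, dye-loaded; compounds added and read 180 s, then EC80 dopamine added and calcium flux tracked kinetically another 180 s.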
DRD3 antagonist: qHTS of D3 Dopamine Receptor Antagonist: qHTS. D(3) dopamine receptor (Homo sapiens), P35462. D3R cells, DiscoveRx beta-arrestin luminescence, antagonist mode; active compounds read low. max response, negative = inhibition, %. actives 2.5% (n = 360,000). AID 652054, 2013; in the data active = max response below about -50%; inconclusive = no clear call, values can overlap the other calls; note: % is set by controls: 0 for no effect and ±100 for the full control effect
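Cells plated overnight at 1500 cells/well, then exposed to library compounds with dopamine controls for 90 minutes at 37 degrees C. DiscoveRx reagent added for 30–60 minutes at room temperature; luminescence read, quantitative HTS format.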
Active calls of the source: *. Sampled rows, rich in hits. Any-hit rate of the full collection: about 6.1%.

Results for Cc1ccc(Cl)cc1N1CCN(S(=O)(=O)c2cn(C)c(C)n2)CC1 ?
D1 potentiator: 0.8; D1 agonist: 0.5; DRD3 agonist: -7.1; D1 antag: 6.7

How did CC1=C(C(=O)N2CCc3ccccc32)C2(CCC(C)CC2)OC1=O (configuration not stated) do in these assays?
D1 potentiator: -7.5; D1 agonist: 1.7; DRD3 agonist: 1.5; D1 antag: -77.7*; DRD3 antagonist: 20.2

How did O=C(NCc1ccc(F)cc1)C1CCCN1S(=O)(=O)c1ccc(F)cc1 (configuration not stated) do in these assays?
DRD3 agonist: 4.8; DRD3 antagonist: 6.5

How did COc1ccccc1N1CCN(Cc2nc(N)nc(Nc3ccccc3)n2)CC1 do in these assays?
D1 potentiator: -2.3; D1 agonist: 0.5; DRD3 agonist: -9.5; D1 antag: -6.6; DRD3 antagonist: -71.1*

What do the screens show for `COc1cccc(CC2(CO)CCN(Cc3ccc4cccc(F)c4n3)CC2)c1`?
D1 potentiator: -1.1; D1 agonist: 6.6; DRD3 agonist: -17.3; D1 antag: 3.2; DRD3 antagonist: -82.2*

What do the screens show for `Fc1ccc(Nc2c(-c3c[nH]c4ccccc34)nc3ccccn23)cc1`?
D1 potentiator: -0.8; D1 agonist: -1.0; DRD3 agonist: -4.0; D1 antag: -18.4

Results for O=C(NCC(c1ccco1)N1CCN(c2ccccc2)CC1)C(=O)NC1CCCCC1 (configuration not stated) ?
D1 potentiator: -3.0; D1 agonist: -1.1; DRD3 agonist: 36.7*; D1 antag: 12.2; DRD3 antagonist: 3.3

What do the screens show for `CCCCC(=O)N(C)c1c(CC)nc2c(OCCC3CCCCC3)cccn12`?
DRD3 agonist: -28.1; DRD3 antagonist: -71.1*

What do the screens show for `Cc1csc2ncnc(N3CCN(C(=S)Nc4ccc(F)cc4F)CC3)c12`?
D1 potentiator: -5.2; D1 agonist: 10.3; DRD3 agonist: 40.7*; D1 antag: -35.9*; DRD3 antagonist: 19.3

How did CSc1ccc(S(=O)(=O)NCC(=O)OCC(=O)N2CCC(C)CC2)cc1[N+](=O)[O-] do in these assays?
D1 potentiator: -2.5; D1 agonist: 1.3; DRD3 agonist: -11.0; D1 antag: -31.4*; DRD3 antagonist: -9.8

How did CC1(C)CC(NCCN2CCN(C3=CC(=C(C#N)C#N)CC(C)(C)C3)CC2)=CC(=C(C#N)C#N)C1 do in these assays?
D1 potentiator: -4.8; D1 agonist: 0.2; DRD3 agonist: -4.0; D1 antag: 2.4; DRD3 antagonist: 3.5

How did CC(=O)c1ccc(N2CCN(C(=O)CCC(=O)Nc3ccc4nc(N5CCN(C)CC5)cc(C)c4c3)CC2)cc1 do in these assays?
D1 potentiator: -8.6; D1 agonist: -2.7; DRD3 agonist: -11.2; D1 antag: -36.5*; DRD3 antagonist: 7.7

What do the screens show for `CC(=O)c1cc(NC(=O)c2ccc(C)cc2)c(=O)oc1/C=C/N(C)C`?
D1 potentiator: 0.0; D1 agonist: 34.2*; DRD3 agonist: 0.3; D1 antag: 15.0; DRD3 antagonist: -22.6

Results for O=C1c2ccc(Oc3ccc([N+](=O)[O-])cc3)cc2C(=O)N1CCCO ?
D1 potentiator: 3.3; D1 agonist: 6.9; DRD3 agonist: -10.9; D1 antag: -36.6*; DRD3 antagonist: 0.2

What do the screens show for `O=C(O)c1ccccc1N=Nc1ccc(O)cc1`?
DRD3 agonist: -51.6; DRD3 antagonist: -71.0*

What do the screens show for `COCCNc1nc(-c2cc(C)n(CCc3ccc(OC)cc3)c2C)cs1`?
D1 potentiator: -2.7; D1 agonist: 1.0; DRD3 agonist: -1.2; D1 antag: -6.7; DRD3 antagonist: -0.3

Results for COc1ccc(C(OCC(O)CNCCc2ccccc2)c2ccc(OC)cc2)cc1 (configuration not stated) ?
D1 potentiator: -10.2; D1 agonist: 96.3*; DRD3 agonist: -34.4; D1 antag: -30.3*; DRD3 antagonist: -57.9*

Results for O=C(Nc1ccc(Oc2cccnc2)cc1)c1ccc([N+](=O)[O-])cc1 ?
D1 potentiator: -8.6; D1 agonist: 36.7*; DRD3 agonist: 2.1; D1 antag: -31.0*; DRD3 antagonist: -9.7

What do the screens show for `COc1ccc(C(=O)NC2CC2)cc1OC1CCN(Cc2ccc(F)cc2F)CC1`?
D1 potentiator: -17.4; D1 agonist: 1.0; DRD3 agonist: -9.0; D1 antag: -18.8; DRD3 antagonist: -20.1

How did Cc1cccc(NC(=O)c2cnn(-c3ccccc3)c2-n2cccc2)c1C do in these assays?
D1 potentiator: -1.6; D1 agonist: 14.0; DRD3 agonist: 2.6; D1 antag: -4.6
